# PubChem BioAssay (NCI)
# About 83,000 compounds went through this panel and 20% of them were active in at least one assay; those are over-represented in the sample as a whole.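 Results are percent growth after 48 hours of single-concentration exposure. 100 means growth as in untreated cells, lower positive values show inhibition; negative values down to -100 show cell death.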 Calls of active or inactive are those of the source. The calls were made as follows: active = growth percent below 10; inactive = the rest.
# System: MDA-MB-468 breast
# Test: NCI-60 one-dose screen, 48 h (100 = growth as untreated, 0 = no growth, -100 = all killed)
# Settings: 10 µM unless noted
row,Compound,growth
1,O=C(CN1CCCCC1)Sc1nnc2sc3ccccc3n12,97.1% (inactive)
2,N=c1ccc2nc3c(cc(N)c4ccccc43)oc-2c1,-78.4% (active)
3,O=C1COCCN1c1ccc(Nc2nc(Cl)nc(N3CCOCC3)n2)cc1,87.2% (inactive)
4,COc1ccc(-c2oncc2-c2cc(OC)c3c(c2)OCO3)cc1,10.3% (inactive)
5,COc1cc(/C=N\Nc2ccccc2)ccc1OC(=O)c1ccccc1,44.2% (inactive)
6,COc1cc(/C=C/C(=O)c2cccs2)ccc1OCc1ccc(Cl)nc1,57.6% (inactive)
7,N#CC1=C(N)Oc2c(sc3c(Br)cccc23)C1c1ccc(F)cc1 (stereo not given),11% (inactive)
8,CN(C)c1ccc(/C=C\c2ccnc3ccccc23)cc1,31.2% (inactive)
9,COc1ccc2c(c1)O/C(=C\c1ccc([N+](=O)[O-])s1)C2=O,-1.9% (active)
10,CNc1ccccc1C(=O)N/N=C/C=C/c1ccccc1,19.8% (inactive)
11,Brc1cccc(-c2cc(-c3ccc4c(c3)OC=CO4)[nH]n2)c1,33.4% (inactive)
12,c1cc2cccc3c4cccc5cccc(c(c1)c23)c54,101% (inactive)
13,C=C1C(=O)O[C@H]2[C@H]1CC/C(COC(=O)NCCCCNC(=O)OC/C1=C/CC[C@@]3(C)O[C@H]3[C@H]3OC(=O)C(=C)[C@@H]3CC1)=C\CC[C@@]1(C)O[C@@H]21,-14.8% (active)
14,FC(F)(F)c1cccc(Oc2ccc(Nc3ncnc4ccc(OCCCN5CCOCC5)cc34)cc2Cl)c1,5.72% (active)
15,COc1ccc(Cn2cc(C(=O)Nc3cccnc3Nc3ccccc3)nn2)cc1,92.9% (inactive)
16,N#CC1=C(N)Oc2c(ccc3cccnc23)C1c1ccccc1 (stereo not given),-7.81% (active)
17,CC(=O)O[C@H]1CC[C@]2(C)[C@H]3CC=C4[C@@H]5[C@H](C)[C@@H](C)CC[C@]5(C(=O)NCCNCCNCCN)CC[C@@]4(C)[C@]3(C)CC[C@H]2C1(C)C,69.2% (inactive)
18,C/C(CCC(=O)O)=N/Nc1ccc([N+](=O)[O-])cc1,83.7% (inactive)
19,CSc1nc2[nH]ncc2c(=O)[nH]1,92.6% (inactive)
20,CCCC(=O)Nc1ccc2c(c1)CN1C(=O)c3ccccc3C1=N2,97.8% (inactive)

row,Compound,growth
1,CC1(C)CC(=O)C2=C(C1)N(c1ccc(F)cc1F)C(N)=C(C#N)C2c1cc(Br)ccc1F (stereo not given),92.9% (inactive)
2,CN(C)c1ccc2cc3c(cc2c1)Oc1ccccc1N3.[Cl][Zn][Cl],-10.4% (active)
3,c1ccc(COCC[P+](c2ccccc2)(c2ccccc2)c2ccccc2)cc1,-10.4% (active)
4,Cc1cc(N2CCCCC2)nc(N(CCNc2ccnc3cc(Cl)ccc23)Cc2ccccn2)n1,3.63% (active)
5,COc1ccc(Cn2cc3c(c2-c2ccccc2)CCc2cnoc2-3)cc1OC,-9% (active)
6,CCN1CCN(c2cc(C)c3cc(NC(=O)c4ccc(OC)c(OC)c4)ccc3n2)CC1,1.89% (active)
7,N#C/C(=C\c1ccc(C#N)cc1)C(=O)c1ccccc1,95.7% (inactive)
8,Cc1ccc(Nc2cc(N)nc(N)n2)cc1Cl,77.8% (inactive)
9,COc1ccc(/C=C2\CCCC3=C2N=C2SC=NN2C3c2ccc(OC)c(OC)c2)cc1OC (stereo not given),14.5% (inactive)
10,N#Cc1cnc2ccc(-c3cnc4n[nH]nc4c3)cc2c1N1CCc2cc(F)c(Cl)cc21,-13.9% (active)
11,CC1(C)C2=C(C(=O)N1Cc1ccccc1)C(c1ccco1)N(C(=O)C1CCC1)CCN2 (stereo not given),112% (inactive)
12,COc1cc(-c2csc(NC(=O)c3cc(F)cc(C(F)(F)F)c3)n2)cc(OC)c1OC,-1.52% (active)
13,CCOC(=O)CC(S(=O)(=O)c1ccccc1)S(=O)(=O)c1ccccc1,23.2% (inactive)
14,COc1cc(/C=C/c2cc(/C=C/c3ccc(O)c(OC)c3)n(C(=O)Nc3ccccc3Cl)n2)ccc1O,-24.2% (active)
15,CC(C)N(CCCC#N)C(C)C,104% (inactive)
16,Nc1nc(N)c2cc(NCc3ccc(Cl)c(Cl)c3)ccc2n1,-84.7% (active)
17,NCCCN1CCCC1=O,116% (inactive)
18,Clc1ccc2nc3nc4ccc[nH]c4cc3c2c1,-31.5% (active)
19,Nc1ncnc2c1c(-c1ccc(Oc3ccccc3)cc1)nn2CC1SSCC1O (stereo not given),-24.8% (active)
20,C=CCOc1cccc(/C=C/C(=O)c2sc(Nc3cccnc3)nc2C)c1,47.5% (inactive)
